Giardia kill – Small Molecules that selectively kill Giardia lamblia: qHTS; Giardia lamblia trophozoite viability; activity change, % at 7.66 µM, hits read low; 0.15% of 340,000 active; in the data active = activity change below about -80%; inconclusive = between about -30% and that limit;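 note: parasites exposed to compound for two days anaerobically before the ATP read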
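Each well holds 100 Giardia trophozoites and compound. After two days (48 hrs) at 37 deg C in anaerobic conditions, ATP is quantified by luminescence.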
TDP1 inh – qHTS Assay for Inhibitors of Tyrosyl-DNA Phosphodiesterase (TDP1) | Tyrosyl-DNA phosphodiesterase 1 (Homo sapiens), Q9NUW8 | recombinant TDP1, AlphaScreen DNA substrate cleavage | Potency, µM (highest dose often 130 µM), for the others: top-dose activity change, negative = inhibition, usual class: inhibitors | 0.28% of 350,000 active | AID 485290, 2010; note: potency is the fitted concentration of half-maximal effect; nearly all actives have a fitted effect of over 40% in size
Target sequence (Q9NUW8 whole entry, looked up): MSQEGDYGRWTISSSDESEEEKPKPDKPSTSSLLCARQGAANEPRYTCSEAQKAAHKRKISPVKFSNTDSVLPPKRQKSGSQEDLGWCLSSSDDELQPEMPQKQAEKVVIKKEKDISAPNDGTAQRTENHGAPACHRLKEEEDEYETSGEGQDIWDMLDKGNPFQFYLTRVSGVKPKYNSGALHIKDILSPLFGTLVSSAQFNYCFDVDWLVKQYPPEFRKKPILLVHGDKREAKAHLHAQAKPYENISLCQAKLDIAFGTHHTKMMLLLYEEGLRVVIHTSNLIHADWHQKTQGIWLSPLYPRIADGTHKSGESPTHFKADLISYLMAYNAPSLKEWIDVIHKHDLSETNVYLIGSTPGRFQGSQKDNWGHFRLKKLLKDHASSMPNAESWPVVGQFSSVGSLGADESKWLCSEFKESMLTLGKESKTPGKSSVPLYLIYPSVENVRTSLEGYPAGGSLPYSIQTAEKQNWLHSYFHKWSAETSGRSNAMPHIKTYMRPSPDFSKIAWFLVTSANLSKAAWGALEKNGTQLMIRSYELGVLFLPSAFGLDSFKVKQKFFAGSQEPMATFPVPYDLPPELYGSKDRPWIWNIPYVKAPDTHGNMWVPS
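Steps: enzyme plus compound, 15 min RT; add biotin/phosphotyrosine-FITC oligonucleotide (15 nM final), react 5 min; add donor/acceptor beads (10 ug/ml final), 10 min; read AlphaScreen. Tdp1 at 1 nM final.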
ELG1 DNA repair – qHTS screen for small molecules that inhibit ELG1-dependent DNA repair in human embryonic kidney (HEK293T) cells expressing luciferase-tagged ELG1. 2.3% of 330,000 active. Potency, µM (titrated, usually from 46.1 µM), without a hit: at the highest dose activity change, negative = inhibition, actives largely listed as inhibitors. HEK293T ELG1-luciferase reporter, luminescence, 16 h; DNA damage induced by 5-fluorouridine; note: potency is the fitted concentration of half-maximal effect; nearly all actives have a fitted effect of over 55% in size
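Cells (2,000 per well) received 5-fluorouridine plus test compound or DMSO and were incubated 16 hr at 37 °C, 5% CO2. Luciferase activity was read by luminescence 30 min after ONE-Glo addition; signal suppression marked inhibition of damage-induced ELG1 function.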
IL1B secr inh – qHTS for Inhibitors of Inflammasome Signaling: IL-1-beta AlphaLISA Primary Screen. 4.7% of 360,000 active. THP-1 LPS/ATP IL-1B secretion, AlphaLISA, 16 h; hits give low values. AID 743279, 2014. activity change, % at 57.5 µM; in the data active = activity change below about -50%; inconclusive = mostly about -30% to -49%
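THP-1 cells pretreated 1 hr with compounds (up to 57.5 uM final), then stimulated with LPS (250 ng/mL final) plus ATP (1.25 mM final); secreted IL-1B measured by AlphaLISA after 16 hr, decreased signal indicating inhibition.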
TDP1 cell CPT – qHTS for Inhibitors of human tyrosyl-DNA phosphodiesterase 1 (TDP1): qHTS in cells in presence of CPT; chicken DT40 Tdp1-/-;hTDP1 cells + 20 nM CPT, ATP luminescence, 48 h; Potency, µM (series often up to 46.2 µM), without a hit: at the highest dose activity change, negative = growth inhibition, hits mostly inhibitors; 12% of 420,000 active; note: potency is the fitted concentration of half-maximal effect; nearly all actives have a fitted effect of over 55% in size
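Cell growth measured by CellTiter-Glo luminescence after a minimum 48 h, 37 C compound exposure with 20 nM CPT in Tdp1-knockout DT40 cells stably expressing hTDP1, seeded 400/well; qHTS titration format.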
DT40 TDP1 no CPT – qHTS for Inhibitors of human tyrosyl-DNA phosphodiesterase 1 (TDP1): qHTS in cells in absence of CPT; 15% of 420,000 active; Potency, µM (doses to about 46.2 µM), for the others: at the top dose activity change, negative = growth inhibition, usual class: inhibitors; DT40 Tdp1-/- hTDP1 cells, no CPT, ATP luminescence, 48 h; AID 686978, 2013; note: potency is the fitted concentration of half-maximal effect; nearly all actives have a fitted effect of over 55% in size
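Chicken DT40 Tdp1-/- cells stably complemented with human TDP1 were seeded at 400 cells/well with DMSO in place of 20 nM camptothecin. After compound pinning, cells grew at least 48 hr at 37 °C; viability read by CellTiter-Glo luminescence.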
* hit, by the source's call; ? = inconclusive; . = no result shown; ! = not confirmed by another sample; [ ] = remark or other dose. This is a sample that favours compounds with a hit; in the whole collection about 19% have one here. Unless noted, calls come from the whole dose curve; as a rule, active = well fitted curve in the direction sought with a large enough effect; inconclusive = small, poorly fitted or top-dose-only effect, or another doubt; inactive = no such curve, though single readings can be large; an effect the other way counts as inactive or inconclusive. % is set by controls: 0 for no effect and ±100 for the full control effect.

SMILES	Giardia kill	TDP1 inh	ELG1 DNA repair	IL1B secr inh	TDP1 cell CPT	DT40 TDP1 no CPT
CCOc1ccc(N(C(=O)CNC(=O)c2cccs2)C(C(=O)NCC2CCCO2)c2ccc(OC)c(OC)c2)cc1 (stereo unspecified)	-5.7	-7.6%	9.0%	-16.3	2.2%	-3.3%
O=C(Nc1nnc(-c2ccncc2)s1)Nc1ccccc1F	-15.5	0.0%	-19.9%	-19.2	?	?
CN1c2ccccc2-c2nc(SCC(=O)Nc3ccccc3C(F)(F)F)ncc2S1(=O)=O	.	-2.6%	.	.	?	?
Cc1cc(NC(=O)c2ccc(Cl)c(Cl)c2)ccc1-c1cc2ccccc2oc1=O	.	-2.2%[12.3 µM]	.	.	-24.7%	-23.7%
CCOc1ccccc1NC(=O)CC1C(=O)NCCN1C(=O)c1ccc(F)cc1 (stereo unspecified)	.	1.9%	.	.	-6.3%	5.2%
CN(C)c1ccc(/C=C/c2nc(-c3ccccc3O)n(-c3ccccc3)n2)cc1	.	6.3%	.	.	16.4µM*	?
CC(=O)OC1=CN(Cc2ccccc2)S(=O)(=O)c2ccccc21	.	1.6%	.	.	-3.4%	-7.8%
CC(=O)Oc1ccc(/C=N/NS(=O)(=O)c2ccc(C)cc2)c(OC(C)=O)c1	-9.5	-9.4%	9.4%	1.1	-17.5%	2.7%
CCCCOC(=O)C1CN(c2ccccc2)N=C1C(=O)OCC (stereo unspecified)	-5.6	-2.3%	2.8%	0.1	23.1µM*	20.6µM*
Cc1cccc(N(CC(=O)N/N=C/c2ccc(OCC(=O)NCc3ccco3)cc2)S(C)(=O)=O)c1C	23.8	3.5%	-18.6%	-14.7	2.6%	-5.6%
COc1ccc(-c2nnc(NC(=O)c3ccc(S(=O)(=O)N4COCC4(C)C)cc3)o2)cc1	-5.0	13.7%	-25.0%	24.5	3.66µM*	3.66µM*
CC(=O)N1CCSc2ccc(S(=O)(=O)NCCc3cccc(C)c3)cc21	-3.0	1.9%	?	-80.0*	20.6µM*	10.3µM*
Cc1cccc(NC(=O)N(Cc2cc3cc(C)ccc3[nH]c2=O)CC2COCCO2)c1 (stereo unspecified)	-0.6	8.4%	11.6µM*	-73.0*	?	23.1µM*
Cc1ccc(Cl)cc1N1CCN(C(=O)c2ccc3nc(N4CCC(C)CC4)sc3c2)CC1	.	-2.5%	.	.	20.6µM*	20.6µM*
Cc1cc(NC(=O)COc2cccc(Oc3ccccc3)c2)no1	6.7	-1.1%	1.7%	27.2	13µM*	?
COCCN(Cc1ccccc1)C(=O)c1cccc(S(=O)(=O)N2CCN(c3ccccc3)CC2)c1	-11.0	9.3%	14.6µM*	-5.5	?	16.4µM*
Cc1cc(C)nc(-n2nc(C)cc2NC(=O)CN2CCc3ccccc3C2)n1	6.4	4.2%	3.66µM*	23.1	10.3µM*	23.1µM*
O=C(NN=C1CCCCCC1)c1ccc(Cl)s1	-10.2	3.2%[56.1 µM]	17.6%	15.4	-5.0%	3.4%
Cc1onc(-c2ccccc2Cl)c1C(=O)N(C)Cc1ccccc1	-7.5	.	8.0%	0.0	?	?
CN1CCN(CCCNC(=O)c2cc3c(=O)n(C)c4ccccc4c3s2)CC1	-13.0	0.0%	?	-81.3*	8.2µM*	11.6µM*
CCOC(=O)c1ccccc1NC(=O)C(=O)Nc1ccc2nc3n(c(=O)c2c1)CCCCC3	.	-2.5%	.	.	5.3%	-17.6%
COc1ccccc1N(CC(=O)NCCSCc1ccccc1)S(=O)(=O)c1ccccc1	.	.	.	-20.5	?	23.1µM*
OC(CN1C2=NCCN2c2ccccc21)c1ccc(Br)cc1 (stereo unspecified)	23.8	3.8%	?	-62.3*	?	20.6µM*
O=S(=O)(Nc1nc2ccccc2nc1NCC1CCCO1)c1cc(Cl)ccc1Cl (stereo unspecified)	-7.5	.	?	22.8	-22.9%	-19.6%
CCN(CC)S(=O)(=O)c1cccc(NC(=O)c2ccc(Sc3nncn3C)c([N+](=O)[O-])c2)c1	9.6	0.0%	?	-9.0	16.4µM*	23.1µM*
SMILES	Giardia kill	TDP1 inh	ELG1 DNA repair	IL1B secr inh	TDP1 cell CPT	DT40 TDP1 no CPT
Cc1ccc(-c2nnc(Nc3ccc(Br)cc3)c3ccccc23)cc1S(=O)(=O)N1CCCCC1	.	-2.2%[12.3 µM]	.	.	-9.0%	?
CCC(CC)C(=O)Nc1cccc(SC)c1	.	2.6%	6.2%	.	.	.
Cc1ccc(NC(=O)C2CCCN2S(=O)(=O)c2cccc3nsnc23)c(Br)c1 (stereo unspecified)	.	5.8%	.	.	?	20.6µM*
O=c1[nH]c(=O)c2cc([N+](=O)[O-])cc([N+](=O)[O-])c2[nH]1	?	-7.9%	?	-73.5*	?	?
CCOc1ccc(S(=O)(=O)N2CCC(c3ccncc3)CC2)cc1	.	1.5%	.	.	11.6µM*	?
CN1C(=O)CC(CC(=O)N2CCCCC2CCO)(c2cccc(F)c2)C1=O (stereo unspecified)	.	.	.	.	13.8%	0.8%
O=C(c1ccc(Cl)c([N+](=O)[O-])c1)N(Cc1cccc(Cl)c1)C1CCS(=O)(=O)C1 (stereo unspecified)	20.8	5.4%	19.0%	-93.2*	?	?
Cc1cc(C)c(C(=O)CSc2nc3ccccc3c(=O)[nH]2)cc1C	4.1	2.4%	?	31.7	-19.0%	?
Cc1cccc(-c2ccc3[nH]c4c(c3c2)CCN2C[C@@H]([C@H](C)O)[C@@H](N(C)C(=O)Nc3ccc(F)cc3)C[C@@H]42)c1	.	.	.	-23.4	16.4µM*	18.4µM*
CN(C)CCN(Cc1ccccc1)S(=O)(=O)c1ccc(-c2cc(C(F)(F)F)on2)s1	.	2.6%	.	.	14.6µM*	11.6µM*
CSc1nc(=S)n(-c2ccc([N+](=O)[O-])cc2)c(C)c1C(C)=O	-3.9	2.3%	0.0%	-8.4	25.6%	-9.9%
CCOC(=O)c1cc2c(ccn2C)n1CC(=O)N1CCN(c2ccccc2OC)CC1	.	1.0%	?	.	.	.
COc1ccc(/C=C2\Oc3cc(OCC(=O)N4CC(O)C[C@H]4C(=O)O)ccc3C2=O)cc1OC (stereo partly specified)	13.0	.	10.7%	3.9	-6.8%	0.7%
C[C@H](CO)N1C[C@H](C)[C@@H](CN(C)C(=O)Nc2ccc3c(c2)OCO3)Oc2c(NC(=O)Nc3ccc4c(c3)OCO4)cccc2C1=O	11.6	4.2%	?	-11.2	16.4µM*	23.1µM*
CC(OC(=O)C1=NNC(=O)CC1)C(=O)Nc1ncc(Cl)cc1Cl (stereo unspecified)	1.9	-1.3%	0.0%	22.2	-8.9%	-7.0%

High-throughput results deposited in PubChem by National Center for Advancing Translational Sciences (NCATS).
